# High-throughput results: PubChem, National Center for Advancing Translational Sciences (NCATS)
# KCNH2 3.1 inh: blocks the human KCNH2 3.1 channel isoform. U2OS KCNH2 3.1, thallium flux FluxOr; active compounds read low. activity change, % (tested at about 1.8 µM). 340,000 compounds, 0.95% hits;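 active means maximum activity change below -70%; inconclusive means maximum activity change from -70% to -50%; inactive means maximum activity change above -50%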;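 further: thallium influx rate constant from kinetic fluorescence after stimulation buffer; on the % scale 0 is the no-effect control and ±100 the full control effect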
#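 Kinetic fluorescence (2 min after stimulation buffer) measures Tl+ influx through KCNH2 3.1 expressed by viral transduction in U2OS cells; the rate constant is normalized against DMSO controls serving as positive and negative references.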
# Menin MLL FP FL: menin-MLL binding inhibition, fluorescein peptide; Fluorescence polarization, fluorescein-MLL peptide displacement from menin; FP activity change, % at 61.4 µM; 290,000 tested, under 10 active; active means well fitted curve in the direction sought with a large enough effect in the polarisation, not every such curve was filed as active; inconclusive means small, poorly fitted or top-dose-only effect, or effect the other way, or a change in a side signal; inactive means no such curve, though single readings can be large or run the other way; the % refers to the polarisation; further: % of control where 0% means no effect
# Menin-MLL TR inh: displaces Texas Red mutant MLL peptide from human menin; O00255; Menin + Texas Red MLL mutant peptide, fluorescence polarization; Potency, µM (top dose mostly 61.6 µM), inactives show top-dose FP activity change, negative = inhibition, actives largely listed as inhibitors; 270,000 compounds, 0.23% hits; active means well fitted inhibition curve with a large enough effect in the polarisation, with a control signal flat, not every such curve was filed as active; inconclusive means small, poorly fitted or top-dose-only effect, or effect the other way, or a change in a side signal; inactive means no such curve, though single readings can be large or run the other way; the % refers to the polarisation; further: potency means the concentration at half of the fitted maximal effect; % of control where 0% means no effect
# KCNH2 WT inh: KCNH2 (human, wildtype) channel inhibition. Q12809. U2OS, BacMam KCNH2, thallium flux FluxOr; active compounds read low. activity change, % at 1.84 µM. 340,000 compounds, 0.37% hits. AID 720551;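 active means maximum activity change below -70%; inconclusive means maximum activity change between -70% and -50%; inactive means maximum activity change above -50%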; further: on the % scale 0 is the no-effect control and ±100 the full control effect
#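 U2OS cells were transduced with wild-type KCNH2 virus (2.03 x 10^8 / mL) for 4 h at room temperature, then cultured overnight at 37 C. Thallium flux was read with FluxOr dye. Rate constants were normalized to DMSO controls.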
# MLL CXXC-DNA inh: MLL CXXC-DNA interaction inhibition. MLL-CXXC / FITC-HOXA9 DNA fluorescence polarization. Potency, µM (doses to about 115 µM), for the others: top-dose activity change, negative = inhibition, usual class: inhibitors. 290,000 compounds, 0.037% hits. AID 2662; active means well fitted inhibition curve with a large enough effect in the polarisation, with a control signal flat, not every such curve was filed as active; inconclusive means small, poorly fitted or top-dose-only effect, or effect the other way, or a change in a side signal; inactive means no such curve, though single readings can be large or run the other way; the % refers to the polarisation; further: potency means the concentration at half of the fitted maximal effect
#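 Purified MLL-CXXC (added from a 7 uM solution) was preincubated 5 min at ambient with pinned compounds in 50 mM Tris-HCl pH 7.5, 50 mM NaCl, 1 mM DTT, 0.05% BSA. Fluorescein-labeled HOX-A9 DNA (50 nM solution) followed, 30 min, then polarization read.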
# * hit, by the source's call; i = inactive; ? = inconclusive; . = no result shown; [ ] = dose if it differs, or a comment. Hits are enriched below; roughly 1.1% of the tested compounds scored in any of these assays.
SMILES,KCNH2 3.1 inh,Menin MLL FP FL,Menin-MLL TR inh,KCNH2 WT inh,MLL CXXC-DNA inh
CCn1c2ccccc2c2cc(/C=N/NC(=O)c3ccccc3)ccc21,-0.9,3.2,25.1µM*,1.9,18.6%
O=C(Nc1ccc(F)cc1F)c1ccco1,-77.1*,-1.8,8.0%,-5.7,7.8%
N#C/C(=C\c1ccc(C#N)cc1)C(=O)c1ccccc1,-9.6,0.9,16.5%,-6.0,?
O=C(N/N=C/c1ccccn1)c1cc(C2CC2)[nH]n1,-91.7*,0.9,6.2%,14.6,10.0%
O=C(Nc1ccnn1C1CCN(CCCC2CCCC2)CC1)c1ccccc1Cl,-105.5*,-12.4,?,-93.3*,10.8%
FC(F)(F)c1cc(-c2ccco2)nc(-n2nc(C(F)(F)F)cc2C2CC2)n1,-142.7*,-1.6,9.5%,-8.2,7.5%
O=c1c2c([nH]n1-c1ccccc1)CCCC2,4.9,-10.1,?,-1.4,-4.5%
Cc1c(NS(=O)(=O)c2cccs2)cccc1-c1nc2cccnc2s1,-87.5*,3.7,.,-3.3,-11.8%
Cc1nn2c(=O)cc(CSCC(=O)Nc3ccccc3F)nc2s1,-141.6*,.,.,-16.5,11.8%
COCCNC(=O)c1ccc(CN2CCOCC2)cc1,-8.8,0.0,28.6%,-133.2*,?
O=S1(=O)C2CC3C=CC2(O3)C(O)C(Cc2ccccc2)N1Cc1cccc(F)c1 (stereo not drawn),.,2.5,37.0%,.,.
COC(c1ccccc1)C(C)C(OC)C(C)C(OC)C(C)C(C)=O (stereo not drawn),.,2.2[11.7 µM],-0.1%[11.7 µM],.,.
CCOc1ccc(OCCC(=O)OCC(=O)NC2CCCC2)cc1,-7.0,.,.,2.5,.
O=C(NCCOC(=O)C1COc2ccccc2O1)C1COc2ccccc2O1 (stereo not drawn),-21.2,1.2,0.4%,12.3,-0.6%
COCCNC(=O)c1cccc(OC2CCN(Cc3ccc(OC(F)F)cc3)CC2)c1,-79.8*,-1.3,-17.7%,4.2,-21.8%
Cc1ccc(-c2csc(NC(=O)c3cc([N+](=O)[O-])ccc3N3CCOCC3)n2)cc1,-6.9,4.5,17.2%,-108.1*,-12.8%
Nc1ccccc1C(=O)NC1CCCNC1=O (stereo not drawn),11.7,.,.,-6.8,.
CC(NC(=O)CCn1ccc2cc(S(=O)(=O)N3CCCC3)ccc21)c1ccccc1 (stereo not drawn),-11.3,0.2,11.9%,-10.7,6.0%
COc1ccc(NC(=O)c2ccc(C)cc2)c(OC)c1,-154.0*,1.2,3.1%,-170.2*,9.9%
CNC(=O)CSc1nnc(-c2ccco2)n1-c1cc(C)ccc1C,-0.3,2.7,2.4%,-139.9*,16.1%
O=[N+]([O-])c1ccc(N2CCN(Cc3ccc4c(c3)OCO4)CC2)nc1,-10.9,3.8,14.8%,21.1,4.8%
O=C1C2C3C=CC(C4CC34)C2C(=O)N1Cc1ccccc1 (stereo not drawn),4.2,-1.2,-2.1%,-2.0,-5.2%
Cc1cnn(-c2cc(N/N=C/c3ccccc3Cl)ncn2)c1,-6.9,1.2,-9.7%,-247.4*,16.8%
CC[C@H](C)[C@H](NC(=O)[C@H](CCCNC(=N)N)NC(=O)[C@@H](NC(=O)[C@H](CCCNC(=N)N)NC(=O)[C@H](CCCCN)NC(=O)[C@H](CCCNC(=N)N)NC(=O)[C@@H](NC(=O)[C@H](CC(N)=O)NC(=O)[C@@H](N)CS)[C@@H](C)O)[C@@H](C)CC)C(=O)N[C@@H](CCC(N)=O)C(=O)N[C@@H](CCCNC(=N)N)C(=O)NCC(=O)N1CCC[C@H]1C(=O)NCC(=O)N[C@@H](CCCNC(=N)N)C(=O)N[C@@H](C)C(=O)N[C@@H](Cc1ccccc1)C(=O)N[C@H](C(=O)N[C@H](C(=O)N[C@H](C(=O)NCC(=O)N[C@@H](CCCCN)C(=O)O)[C@@H](C)CC)[C@@H](C)O)C(C)C,.,-14.4,?,.,.
C=CCN1C(=O)/C(=C\C=C2\N(C)c3ccccc3C2(C)C)SC1=S,-40.5,?,?,i,?
SMILES,KCNH2 3.1 inh,Menin MLL FP FL,Menin-MLL TR inh,KCNH2 WT inh,MLL CXXC-DNA inh
Cc1ccc(-c2nc3ccccc3s2)cc1NC(=S)NC(=O)c1cccc2ccccc12,0.4,.,11.2µM*,3.2,4.6%
CCN1/C(=C/C=C/c2sc3ccccc3[n+]2CC)Sc2ccccc21,-13.1,?,?,-11.6,?
CCOc1ccc(C2=NNC(c3cccnc3)=Nc3ccc(OC)cc32)cc1,6.5,2.4,11.0%,2.3,-0.3%
CC1(c2ccc3ccccc3c2)CCC(=O)O1 (stereo not drawn),6.7,.,.,-104.5*,.
CCCc1c(C)[nH]c2ccc(C(=O)O)cc2c1=S,4.1,-2.2,.,-82.1*,-10.5%
COc1cccc(CC2(CO)CCCN(Cc3ccc(CN4CCCCC4)s3)C2)c1 (stereo not drawn),-5.8,-6.3,-28.0%,.,40.3%
O=C(NC(=S)Nc1ccc(CN2CCOCC2)cc1)c1ccco1,-8.9,6.4,.,-3.0,0.1%
